Here are results for 17 compounds from PubChem BioAssay (NCATS).

Records with an inconclusive call do not appear. A call without a number means that no potency is given here. Activity calls are given as the source filed them. Calls come from the whole dose curve; as a rule, active = well fitted inhibition curve with a large enough effect; inconclusive = small, poorly fitted or top-dose-only effect; inactive = flat fitted curve, though single readings scatter.

This assay deals with Voltage-gated inwardly rectifying potassium channel KCNH2 (Homo sapiens) (UniProt Q12809). Description: qHTS Assay for Small Molecule Inhibitors of the Human hERG Channel Activity (AID 588834).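 Note: top concentration of the series differs between compounds; lower thallium flux fluorescence means stronger hERG block; nearly all actives have a fitted effect of over 50% in size.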 To be noted: U2OS BacMam hERG, FluxOR thallium flux fluorescence; series mostly up to 46.1 µM. In short, it runs like this: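 hERG-BacMam U2OS, 2000 cells/well; 0.7X FluxOR loading 1 hr RT dark; cpd ~10 min 37 °C; stim buffer; FDSS fluorescence 2 min @ 1 s; AC50 Hill fit.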
Sequence of Voltage-gated inwardly rectifying potassium channel KCNH2 (Homo sapiens) (Q12809 whole entry, looked up): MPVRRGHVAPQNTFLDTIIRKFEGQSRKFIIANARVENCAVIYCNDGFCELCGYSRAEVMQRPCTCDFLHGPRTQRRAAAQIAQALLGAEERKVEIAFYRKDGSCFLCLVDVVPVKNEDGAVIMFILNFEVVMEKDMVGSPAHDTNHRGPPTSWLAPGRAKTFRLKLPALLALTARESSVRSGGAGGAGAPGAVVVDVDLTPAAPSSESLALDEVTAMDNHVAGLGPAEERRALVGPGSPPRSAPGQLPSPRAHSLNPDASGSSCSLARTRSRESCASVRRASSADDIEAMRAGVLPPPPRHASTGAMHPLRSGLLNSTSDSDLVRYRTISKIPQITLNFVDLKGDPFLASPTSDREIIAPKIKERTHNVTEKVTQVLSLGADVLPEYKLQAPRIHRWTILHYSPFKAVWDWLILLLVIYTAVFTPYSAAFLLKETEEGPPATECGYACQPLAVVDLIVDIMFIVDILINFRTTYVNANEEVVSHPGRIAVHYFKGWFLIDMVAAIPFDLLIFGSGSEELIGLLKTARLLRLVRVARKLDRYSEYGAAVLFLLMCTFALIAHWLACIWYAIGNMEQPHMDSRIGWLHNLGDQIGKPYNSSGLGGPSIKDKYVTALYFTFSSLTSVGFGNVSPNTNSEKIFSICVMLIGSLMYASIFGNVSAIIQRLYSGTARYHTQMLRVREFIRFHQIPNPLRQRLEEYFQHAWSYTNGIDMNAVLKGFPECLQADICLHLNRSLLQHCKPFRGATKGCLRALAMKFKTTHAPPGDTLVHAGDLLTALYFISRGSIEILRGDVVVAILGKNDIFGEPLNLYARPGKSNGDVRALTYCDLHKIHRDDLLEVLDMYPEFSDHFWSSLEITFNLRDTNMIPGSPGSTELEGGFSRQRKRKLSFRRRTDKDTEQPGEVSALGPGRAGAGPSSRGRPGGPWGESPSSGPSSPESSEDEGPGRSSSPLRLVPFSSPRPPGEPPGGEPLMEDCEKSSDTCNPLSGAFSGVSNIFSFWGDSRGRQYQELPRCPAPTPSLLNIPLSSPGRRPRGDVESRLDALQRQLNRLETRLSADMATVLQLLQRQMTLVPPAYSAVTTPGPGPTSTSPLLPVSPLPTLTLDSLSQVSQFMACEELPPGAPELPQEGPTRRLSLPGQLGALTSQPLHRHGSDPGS
On the technique in general: In qHTS, concentration-response curves come from the screen itself.
Take `CC(C)(CO)[C@@H](O)C(=O)NCCCC(=O)O`: the Potency result was “inactive”. Then `O=P(O)(O)CP(=O)(O)O`, with “inactive”; and `CCN(CC)C(=S)S`, with “inactive”. As to `COC(=O)CCC[N+](C)(C)C`, the Potency entry is “inactive”. The entry for `CN[C@@H]1[C@@H](O)[C@@H](O[C@@H]2[C@@H](O)[C@H](O[C@H]3O[C@H](CN)[C@@H](O)[C@H](O)[C@H]3O)[C@@H](N)C[C@H]2NC(=O)C(O)CN)OC[C@]1(C)O` (some centres not stated) is “inactive”; for `O=C(O)c1ccc(NC2OC[C@@H](O)[C@H](O)[C@H]2O)cc1` (some centres not stated) it is “inactive”.

`CC(=O)N[C@@H](C=O)[C@@H](O)[C@H](O)[C@H](O)CO`: the Potency result was “inactive”. The entry for `CS(=O)(=O)c1ccc([C@@H](O)[C@@H](COC(=O)CN)NC(=O)C(Cl)Cl)cc1` is “inactive”; for `FC(F)OC(Cl)C(F)(F)F` (configuration not stated) it is “inactive”. As for `CC1C(=O)CC2C3(C)CCC2(C(C)C(=O)O)C(=O)C13` (configuration not stated), the Potency entry was “inactive”. Consider `O=C[C@H](O)[C@@H](O)[C@@H](O)[C@H](O)CO`, for which the Potency result is “inactive”. Then `CO[C@H]1C=CO[C@@]2(C)Oc3c(C)c(O)c4c(O)c(cc(O)c4c3C2=O)NC(=O)/C(C)=C\C=C/[C@H](C)[C@H](O)[C@@H](C)[C@@H](O)[C@@H](C)[C@H](OC(C)=O)[C@@H]1C`, with “inactive”; and `CCCCCCCCCCCCCC(=O)OCC(COP(=O)([O-])OCC[N+](C)(C)C)OC(=O)CCCCCCCCCCCCC` (configuration not stated), with “inactive”; and `Cc1ncc(C[n+]2csc(CCO)c2C)c(N)n1`, with “inactive”.

Take `CCN(CC)C(=O)c1cccnc1`: the Potency entry was “inactive”. Then `CCOC(=S)SSC(=S)OCC`, with “inactive”; and `OCC1(CO)COC(C(Cl)(Cl)Cl)OC1`, with “inactive”.
